Source: publication PMC5540273 (PLoS ONE, 2017)

Test system: MARK2
Conditions: concentration: 1 μM,replicates: in singlicate; n = 1
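Further: KINOMEscan kinase panel screen.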

Structure (SMILES) | %Inh
CN(C)CCOc1ccc(-c2cc(-c3c[nH]nc3-c3ccccn3)ccn2)cc1 [GW835314] | 18%
Cl.Cl.NC[C@H](Cc1ccc(C(F)(F)F)cc1)NC(=O)c1cc(Br)c(-c2ccnc3[nH]ccc23)s1 [GSK1487252] | 0%
CCn1c(-c2nonc2N)nc2c(C#CC(C)(C)O)nc(OCCN)cc21.Cl.Cl [GSK902056] | 0%
Cl.Cl.Nc1nc(-c2ccc3c(N)n[nH]c3c2)cc(N2CCCC(NC(=O)c3ccccc3)C2)n1 (stereo not shown) [GSK2286775] | 0%
Nc1nc(Nc2ccccc2)cc(-c2ccc3c(N)n[nH]c3c2)n1 [GSK2225749] | 0%
O=C(NCCNc1ccnc(NCc2ccc(F)cc2)n1)c1cc2ccccc2s1 [GSK1379944] | 0%
CC(C)Nc1cc(-c2ccc3c(N)n[nH]c3c2)nc(N)n1 [GSK2221681] | 0%
Cl.Oc1cc(-c2nc(-c3ccccc3)[nH]c2-c2ccncc2)ccc1Cl [SB-386023] | 2%
Cc1n[nH]c2ccc(-c3cc(OC[C@@H](N)Cc4ccccc4)cnc3-c3ccoc3)cc12.O=C(O)C(F)(F)F.O=C(O)C(F)(F)F [GSK507358] | 0%
Cc1ccc2c(-c3ccncc3)c(-c3ccc(F)cc3)nn2c1.Cl [GW461484] | 0%
Cc1occc1-c1nc(N)c(OC[C@@H](N)Cc2c[nH]c3ccccc23)cc1-c1cc2c(C)n[nH]c2cn1 [GSK1660450] | 71%
NC(=O)c1cc(-c2ccccc2)cc2c(C3CCNCC3)c[nH]c12 [GSK301362] | 0%
Cc1cc2cn[nH]c2cc1-c1cccc2c(N)c(C(N)=O)nnc12 | 5%
O=C(NCCCN1CCOC1=O)c1cnc(NCc2cc(Cl)ccc2Cl)nc1NC1CCCC1 | 0%

Test system: MARK3
Conditions: concentration: 1 μM,replicates: in singlicate; n = 1

Structure (SMILES) | %Inh
CCN(CC)CCOc1ccc(Nc2ncc3cc(-c4c(Cl)cccc4Cl)c(=O)n(C)c3n2)cc1 [SB-601273] | 84%
CNC(=O)c1ccccc1Sc1ccc2c(/C=C/c3ccccn3)n[nH]c2c1 | 1%
C[C@@H](Oc1cc(-c2cnn(C3CCNCC3)c2)cnc1N)c1c(Cl)ccc(F)c1Cl | 25%
Cl.Cl.NC[C@H](CC1CCCCC1)NC(=O)c1cc(Br)c(-c2ccnc3[nH]ccc23)s1 [GSK1581427] | 74%
C=CC(=O)Nc1cc2c(Nc3ccc(F)c(Cl)c3)ncnc2cc1OCCCN1CCOCC1 [GW781483] | 10%
COc1ccc(C[C@@H](CN)NC(=O)c2cc(Br)c(-c3ccnc4[nH]ccc34)s2)cc1.Cl.Cl [GSK1389063] | 63%
Cc1cc(C(=O)Nc2ccc(Oc3ccc4nc(NC(=O)C5CC5)cn4n3)cc2)nn1-c1ccccc1 | 7%
CCN(CC)CCCCNc1ncc2cc(-c3c(Cl)cccc3Cl)c(NC(=O)NC(C)(C)C)nc2n1 | 1%
CN(C)CC(O)COc1ccc(Nc2nccc(-c3cnn4nc(N5CCOCC5)ccc34)n2)cc1 (stereo not shown) [GW767488] | 19%
Cc1ccc(-n2nc(C(C)(C)C)cc2NC(=O)Nc2ccc(OCCN3CCOCC3)c3ccccc23)cc1 [GW839464] | 2%
CC(C)N1C(=O)Cc2cc(Nc3ncc(C(F)(F)F)c(NCc4cccc(S(C)(=O)=O)c4)n3)ccc21 | 42%
C[C@H]1Oc2cc(cnc2N)-c2c(nn(C)c2C#N)CN(C)C(=O)c2ccc(F)cc21 | 0%
CN(C)CCOc1ccc(-c2cc(-c3c[nH]nc3-c3ccccn3)ccn2)cc1 [GW835314] | 5%
Cl.Cl.NC[C@H](Cc1ccc(C(F)(F)F)cc1)NC(=O)c1cc(Br)c(-c2ccnc3[nH]ccc23)s1 [GSK1487252] | 47%
CCn1c(-c2nonc2N)nc2c(C#CC(C)(C)O)nc(OCCN)cc21.Cl.Cl [GSK902056] | 0%
Cl.Cl.Nc1nc(-c2ccc3c(N)n[nH]c3c2)cc(N2CCCC(NC(=O)c3ccccc3)C2)n1 (stereo not shown) [GSK2286775] | 0%
Nc1nc(Nc2ccccc2)cc(-c2ccc3c(N)n[nH]c3c2)n1 [GSK2225749] | 0%
O=C(NCCNc1ccnc(NCc2ccc(F)cc2)n1)c1cc2ccccc2s1 [GSK1379944] | 0%
CC(C)Nc1cc(-c2ccc3c(N)n[nH]c3c2)nc(N)n1 [GSK2221681] | 0%
Cl.Oc1cc(-c2nc(-c3ccccc3)[nH]c2-c2ccncc2)ccc1Cl [SB-386023] | 0%
Cc1n[nH]c2ccc(-c3cc(OC[C@@H](N)Cc4ccccc4)cnc3-c3ccoc3)cc12.O=C(O)C(F)(F)F.O=C(O)C(F)(F)F [GSK507358] | 0%
Cc1ccc2c(-c3ccncc3)c(-c3ccc(F)cc3)nn2c1.Cl [GW461484] | 0%
Cc1occc1-c1nc(N)c(OC[C@@H](N)Cc2c[nH]c3ccccc23)cc1-c1cc2c(C)n[nH]c2cn1 [GSK1660450] | 71%
NC(=O)c1cc(-c2ccccc2)cc2c(C3CCNCC3)c[nH]c12 [GSK301362] | 0%
Cc1cc2cn[nH]c2cc1-c1cccc2c(N)c(C(N)=O)nnc12 | 0%
O=C(NCCCN1CCOC1=O)c1cnc(NCc2cc(Cl)ccc2Cl)nc1NC1CCCC1 | 30%
